D2 ag-1: D2 dopamine receptor (human) agonism. P14416. HEK293 T-REx D2 cells, calcium flux agonist mode. activation, % at 2 µM. actives 0.53% (n = 340,000);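 active = activation over 3 SD above normal in the single-dose calcium agonist read, cut at about 30% in these data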; also: 0% is about no effect
Target sequence (P14416 whole entry, looked up): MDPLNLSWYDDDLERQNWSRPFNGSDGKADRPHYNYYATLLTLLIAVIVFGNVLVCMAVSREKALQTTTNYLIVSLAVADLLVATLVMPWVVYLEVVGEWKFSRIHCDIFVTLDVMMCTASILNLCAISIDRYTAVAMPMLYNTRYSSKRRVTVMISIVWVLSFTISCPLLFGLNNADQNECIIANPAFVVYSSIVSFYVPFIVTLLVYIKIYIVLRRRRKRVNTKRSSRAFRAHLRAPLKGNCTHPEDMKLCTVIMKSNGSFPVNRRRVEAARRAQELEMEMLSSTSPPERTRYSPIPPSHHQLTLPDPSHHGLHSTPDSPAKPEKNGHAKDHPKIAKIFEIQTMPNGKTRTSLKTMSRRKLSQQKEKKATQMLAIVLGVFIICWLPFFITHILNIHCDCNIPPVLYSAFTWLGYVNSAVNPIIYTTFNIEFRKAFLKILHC
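Calcium-flux readout, 1 cycle/sec over 180 s following compound pin transfer, in inducible HEK293 Trex D2 cells (force-coupled); dopamine controls included. Positive calcium responses during this window marked compounds as potential agonists.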
D2 PAM-1: human D2 receptor positive allosteric modulation; potentiation, % (no concentration beside the values); actives 0.23% (n = 360,000); AID 624464; DiscoveRx D2 beta-arrestin cells, luminescence, 90 min; 100% = 57 uM dopamine signal; P14416; in the data active = potentiation above about 50%
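PathHunter beta-arrestin assay in DiscoveRx D2 cells. Compounds were added with an EC20 of dopamine (50 nM final) for 90 min at 37 deg C. Luminescence was read 1 h after detection reagent, with 57 uM dopamine as the EC100 control.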
D2 antagonist: antagonists of human D2 dopamine receptor. P14416. HEK293 TREx D2 cells, calcium flux, dopamine EC80. inhibition, % at 10 µM. actives 2% (n = 340,000); in the data active = inhibition above about 30%; inactive = below that, where a call was filed; also: 0% is about no effect
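Calcium flux kinetic readout in an inducible HEK293 TREx D2 line plated overnight at 30 C. After 180 s compound exposure, an EC80 dopamine challenge follows with another 180 s kinetic read to detect antagonism.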
D2 ag-2: human D2 receptor agonism in beta-arrestin assay; P14416; AID 624465; activation, % (concentration not given with the values); actives 0.084% (n = 360,000); DiscoveRx PathHunter D2 beta-arrestin, luminescence, 90 min; 100% = 57 uM dopamine signal; in the data active = activation above about 40%
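Agonist mode: compounds alone added to overnight-plated D2 PathHunter cells for 90 min at 37 C, with 57 uM final dopamine (EC100) defining full response. Beta-arrestin recruitment detected by chemiluminescent reagent, read after 1 h at ambient temperature.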
D2 PAM-2: D2 dopamine receptor (human) potentiation. HEK293 T-REx D2, calcium flux, EC20 dopamine potentiation. AID 485347. actives 0.34% (n = 340,000). P14416. potentiation, % at 10 µM;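 active = potentiation over 3 SD above the plate norm, cut at about 30% in these data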; also: 0% is about no effect
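Cells plated with tetracycline inducer and held overnight at 30 C; calcium dye loaded 30–90 min at room temperature; baseline taken, compound added and read 180 s; EC20 dopamine then added and read 180 s.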
* marks the source's active call; other numbers are inactive results; ! = repeats disagree. This is a sample that favours compounds with a hit; in the whole collection about 2.4% have one here.

What do the screens show for `COc1cccc(OC)c1OCCN1CCN(C(c2ccccc2)c2ccccc2)CC1`?
D2 ag-1: 0.5; D2 PAM-1: -34.0; D2 antagonist: -17.1; D2 ag-2: -1.2; D2 PAM-2: -20.2

How did Cc1cc(C)nc(OC(C(=O)O)C(OCC(C)C)(c2ccccc2)c2ccccc2)n1 (stereo unspecified) do in these assays?
D2 ag-1: 2.4; D2 PAM-1: 71.5*; D2 antagonist: -9.1; D2 ag-2: 2.8; D2 PAM-2: -6.1

How did O=C(CCCc1ccccc1)NC1CC(=O)N(c2ccc(Cl)cc2)C1 (stereo unspecified) do in these assays?
D2 ag-1: -2.6; D2 PAM-2: 14.0

What do the screens show for `Cc1ccccc1OCC(=O)Nc1ccc(S(=O)(=O)N(Cc2ccccc2)c2ccccc2)cc1`?
D2 ag-1: 2.6; D2 PAM-2: 6.7

What do the screens show for `O=[N+]([O-])c1cc(-c2nc(-c3ccncc3)no2)ccc1Cl`?
D2 ag-1: 0.7; D2 PAM-1: -0.9; D2 antagonist: 18.4; D2 ag-2: 1.8; D2 PAM-2: 4.3

Results for N#Cc1cccc(NC(=O)COC(=O)CCc2ccc(S(=O)(=O)N3CCOCC3)cc2)c1 ?
D2 ag-1: -0.1; D2 PAM-1: 3.5; D2 antagonist: 34.4*; D2 ag-2: -2.8; D2 PAM-2: 5.7

Results for NC(=O)c1cccc2c3c([nH]c12)CCCC3 ?
D2 ag-1: -0.2; D2 PAM-1: -17.3; D2 antagonist: -5.8; D2 ag-2: -3.1; D2 PAM-2: -3.6

What do the screens show for `COc1cc(NC(=O)N2CCN(c3cc(-c4noc(C)n4)ccc3C)CC2)cc(OC)c1OC`?
D2 PAM-2: 6.2

What do the screens show for `CCN1CCCC1CNC(=O)c1cc2c(OC)c(OC)c(OC)cc2[nH]1` (stereo unspecified)?
D2 ag-1: 0.3; D2 PAM-1: -13.0; D2 antagonist: 82.7*; D2 ag-2: -0.1; D2 PAM-2: -23.4

What do the screens show for `C/C(=N\NC(=O)c1cc2ccccc2cc1O)c1ccc2c(c1)OCO2`?
D2 ag-1: 0.7; D2 PAM-1: 13.3; D2 antagonist: 33.3*; D2 ag-2: -5.9; D2 PAM-2: -3.1

How did COc1ccc(OC)c(CCNC(=O)c2c(C)nn(-c3ccc(F)cc3)c2-n2cccc2)c1 do in these assays?
D2 PAM-2: 2.4

How did Cc1nc2nc[nH]n2c(=O)c1NC(=O)CC12CC3CC(CC(C3)C1)C2 do in these assays?
D2 ag-1: -0.7; D2 PAM-1: 1.5; D2 antagonist: -3.9; D2 ag-2: 2.8; D2 PAM-2: 31.4*!

How did CCOc1ccc(CNc2ccc(N3CCCC3)cc2)cc1 do in these assays?
D2 ag-1: -0.4; D2 PAM-1: 2.7; D2 antagonist: -27.7; D2 ag-2: 2.4; D2 PAM-2: 1.7

How did CC(C)(C)c1nn(-c2ccccc2)c2nc(Cl)c(C=O)cc12 do in these assays?
D2 ag-1: -1.2; D2 PAM-1: -1.4; D2 antagonist: 32.1*; D2 ag-2: 2.7; D2 PAM-2: 4.5

How did O=[N+]([O-])c1cc(CN2CCN(c3cccc(C(F)(F)F)c3)CC2)c2cccnc2c1O do in these assays?
D2 ag-1: -1.1; D2 PAM-1: -23.4; D2 antagonist: 36.3*; D2 ag-2: 0.1; D2 PAM-2: -22.4

How did Cc1cc(C(N)=O)c2cc(Br)ccc2n1 do in these assays?
D2 ag-1: 0.1; D2 PAM-1: -0.7; D2 antagonist: -0.8; D2 ag-2: -2.3; D2 PAM-2: 38.6*

Results for CCc1ccc(CNC(=O)c2ccc(CS(=O)(=O)Cc3cccc(C)c3)o2)cc1 ?
D2 ag-1: 0.4

Results for O=S(=O)(Cc1ccccc1)N1CCN(C2Cc3ccccc3C2)CC1 ?
D2 ag-1: 1.4; D2 PAM-1: -12.7; D2 antagonist: 30.3*; D2 ag-2: -1.5; D2 PAM-2: -6.8

How did Cc1ccc(C2CC(c3ccccc3)=NN2c2ccccc2)o1 (stereo unspecified) do in these assays?
D2 ag-1: -0.9; D2 PAM-1: -8.9; D2 antagonist: 35.6*; D2 ag-2: -5.8; D2 PAM-2: -2.6

How did Cc1ccccc1CN1CCN(CCCc2ccccc2)C(CCO)C1 (stereo unspecified) do in these assays?
D2 ag-1: 1.3; D2 PAM-1: -25.8; D2 antagonist: 38.3*; D2 ag-2: 4.9; D2 PAM-2: -21.7

What do the screens show for `COc1cc(C2C(C#N)=C(N)Oc3n[nH]c(-c4cccnc4)c32)ccc1OCC(N)=O` (stereo unspecified)?
D2 ag-1: 0.6; D2 PAM-1: -8.4; D2 antagonist: 30.2*; D2 ag-2: -4.1; D2 PAM-2: -5.2

What do the screens show for `Cc1cc(C)c(NC(=O)c2ccc(CN3CCc4ccccc4C3)cc2)c(C)c1`?
D2 ag-1: 7.6; D2 PAM-1: -43.0; D2 antagonist: 52.4*; D2 ag-2: -0.8; D2 PAM-2: -24.2

Results for Cc1ccc(C(C)C)c(OCc2n[nH]c(=S)o2)c1 ?
D2 ag-1: -0.5; D2 PAM-1: -7.3; D2 antagonist: -5.7; D2 ag-2: 2.3; D2 PAM-2: 14.5

What do the screens show for `CC(=O)c1ccc(NC(=O)CN2C(=O)c3cccnc3Sc3ccccc32)cc1`?
D2 ag-1: -1.0

How did O=c1cc(-c2ccc(OCc3ccccc3)cc2)oc2cc(OCc3ccccc3)cc(OCc3ccccc3)c12 do in these assays?
D2 PAM-1: 2.5; D2 ag-2: 0.6

What do the screens show for `CC(Sc1nnc(-c2cc3ccccc3o2)n1-c1ccccc1)C(=O)O` (stereo unspecified)?
D2 ag-1: 0.1; D2 PAM-1: 2.5; D2 antagonist: 45.0*; D2 ag-2: -2.5; D2 PAM-2: -2.9

What do the screens show for `COc1ccccc1N1CCN(Cc2c[nH]c3ccccc23)CC1`?
D2 ag-1: -0.2; D2 PAM-1: -19.8; D2 antagonist: 48.0*; D2 ag-2: -1.0; D2 PAM-2: -17.3

How did Cn1cccc1C(=O)OCC(=O)N1CC(=O)Nc2ccccc21 do in these assays?
D2 ag-1: 2.0; D2 PAM-1: -21.6; D2 antagonist: 33.7*; D2 ag-2: -4.4; D2 PAM-2: 2.4

What do the screens show for `Cc1nn(-c2ccccc2)c(-n2cccc2)c1C(=O)NCCCN1CCN(c2ccccc2F)CC1`?
D2 ag-1: -0.2; D2 PAM-2: -22.0

How did O=C(CSc1cccc(C(F)(F)F)c1)Nc1ccc(Cl)cc1Cl do in these assays?
D2 ag-1: -0.2; D2 PAM-1: 8.7; D2 antagonist: 48.6*; D2 ag-2: 0.6; D2 PAM-2: -8.5

How did CC1=NN(Cc2ccccc2)C(=O)/C1=C\c1ccc(N(C)C)cc1 do in these assays?
D2 ag-1: -1.2; D2 PAM-1: 0.5; D2 antagonist: -4.6; D2 ag-2: -2.4; D2 PAM-2: -5.8

Source: PubChem
